Data from PubChem BioAssay (Tox21).
Results filed as inconclusive are left out. Active and inactive are the calls of the source. Unless noted, calls follow the shape of the dose curve; as a rule, active = well fitted curve in the direction sought with a large enough effect in the repeat runs; inconclusive = weak or mixed curves; inactive = no such curve, though single readings can be large; an effect the other way counts as inactive or inconclusive.

Legend:
[1] = molecular target: Luciferin 4-monooxygenase (Photinus pyralis) (UniProt P08659); test: qHTS assay to identify small molecule inhibitors of firefly luciferase (AID 1224835); also: nearly all actives have a fitted effect of over 25% in size
Luciferin 4-monooxygenase (Photinus pyralis), sequence (P08659 whole entry, looked up): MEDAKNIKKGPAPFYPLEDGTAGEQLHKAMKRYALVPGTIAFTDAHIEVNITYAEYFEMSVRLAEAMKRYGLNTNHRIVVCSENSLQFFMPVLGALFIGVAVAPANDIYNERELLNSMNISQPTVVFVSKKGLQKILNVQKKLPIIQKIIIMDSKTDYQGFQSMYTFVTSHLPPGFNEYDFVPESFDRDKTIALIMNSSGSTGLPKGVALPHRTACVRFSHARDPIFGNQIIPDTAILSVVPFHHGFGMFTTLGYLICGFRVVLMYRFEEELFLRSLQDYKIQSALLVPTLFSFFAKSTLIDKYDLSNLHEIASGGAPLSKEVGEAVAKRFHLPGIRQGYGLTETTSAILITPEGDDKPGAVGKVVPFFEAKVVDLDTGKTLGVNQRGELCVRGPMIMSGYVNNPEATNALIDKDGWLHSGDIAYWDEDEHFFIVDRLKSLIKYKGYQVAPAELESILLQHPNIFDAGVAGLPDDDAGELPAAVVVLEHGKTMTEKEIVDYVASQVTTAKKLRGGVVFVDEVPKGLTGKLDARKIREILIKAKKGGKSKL
In short: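 Quantitative HTS format; KM concentrations of both substrates. Purified P. pyralis FLuc activity quantified from luminescence images.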

[2] = qHTS assay to identify small molecule agonists of the constitutive androstane receptor (CAR) signaling pathway - cell viability counter screen (AID 1224836); also: nearly all actives have a fitted effect of over 45% in size
In short: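 Compound titrations (15 concentrations) went onto HepG2-CYP2B6-hCAR cells 4 h after seeding, alongside PK11195 at a final 0.75 uM; a 23 h, 37 C/5% CO2 incubation preceded CellTiter-Fluor viability measurement.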

[3] = qHTS assay to identify small molecule antagonists of the constitutive androstane receptor (CAR) signaling pathway - cell viability counter screen (AID 1224837); also: nearly all actives have a fitted effect of over 45% in size
In short: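 Counter screen run in HepG2-CYP2B6-hCAR cells: 4 hr settle, compound titration (15 concentrations) with 50 nM CITCO, 23 hr at 37 C/5% CO2, CellTiter-Fluor fluorescence.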

[4] = molecular target: Nuclear receptor subfamily 1 group I member 3 (Homo sapiens) (UniProt Q14994); test: qHTS assay to identify small molecule antagonists of the constitutive androstane receptor (CAR) signaling pathway (AID 1224838);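 also: HepG2 cells stably expressing hCAR with CYP2B6 luciferase reporter stimulated by CITCO; nearly all actives have a fitted effect of over 40% in size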
Nuclear receptor subfamily 1 group I member 3 (Homo sapiens), sequence (Q14994 whole entry, looked up): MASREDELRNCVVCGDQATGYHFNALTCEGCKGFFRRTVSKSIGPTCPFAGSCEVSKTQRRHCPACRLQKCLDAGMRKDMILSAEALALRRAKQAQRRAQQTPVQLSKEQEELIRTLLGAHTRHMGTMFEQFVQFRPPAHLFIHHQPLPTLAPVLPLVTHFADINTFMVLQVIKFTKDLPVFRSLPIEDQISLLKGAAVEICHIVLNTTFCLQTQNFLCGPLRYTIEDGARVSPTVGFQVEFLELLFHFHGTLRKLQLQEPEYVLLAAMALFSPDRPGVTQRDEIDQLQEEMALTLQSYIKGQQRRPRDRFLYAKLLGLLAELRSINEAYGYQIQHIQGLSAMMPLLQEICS
In short: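 Cell line: HepG2 double-stable for hCAR and CYP2B6-2.2kb reporter. Agonist: CITCO, 50 nM final. Compounds: 15 concentrations, 24 h, 37 C. Detection: ONE-Glo luminescence.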

[5] = molecular target: Nuclear receptor subfamily 1 group I member 3 (Homo sapiens) (UniProt Q14994); test: qHTS assay to identify small molecule agonists of the constitutive androstane receptor (CAR) signaling pathway (AID 1224839);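 also: HepG2 cells stably carrying human CAR and a CYP2B6 luciferase reporter; nearly all actives have a fitted effect of over 15% in size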
In short: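 In this screen, CAR-driven CYP2B6 promoter activity is measured by luminescence in HepG2-CYP2B6-hCAR cells after 24 h with test compounds and 0.75 uM PK11195 (final concentration).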

[6] = qHTS assay to identify small molecule antagonists of the estrogen related receptor signaling pathway with the pleiotropic PPARgamma coactivator (PGC) from Tox21 10K library - cell viability counter screen (AID 1224840; active = well fitted cell-killing curve with a large enough effect in the repeat runs, not every such curve was filed as active; also: nearly all actives have a fitted effect of over 40% in size)
In short: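 Following seeding of 2,000 PGC/ERR cells/well and 6 hours' incubation, test compounds were delivered in DMSO. The plates then sat 17.5 hours at 37 C before a fluorogenic live-cell protease reagent (CellTiter-Fluor) was read after 30 min.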

[7] = molecular target: Thyrotropin receptor (Homo sapiens) (UniProt P16473); test: qHTS assay to identify small molecule agonists of the thyroid stimulating hormone receptor (TSHR) signaling pathway (AID 1224843; calls by dose curve; also: nearly all actives have a fitted effect of over 45% in size)
Thyrotropin receptor (Homo sapiens), sequence (P16473 whole entry, looked up): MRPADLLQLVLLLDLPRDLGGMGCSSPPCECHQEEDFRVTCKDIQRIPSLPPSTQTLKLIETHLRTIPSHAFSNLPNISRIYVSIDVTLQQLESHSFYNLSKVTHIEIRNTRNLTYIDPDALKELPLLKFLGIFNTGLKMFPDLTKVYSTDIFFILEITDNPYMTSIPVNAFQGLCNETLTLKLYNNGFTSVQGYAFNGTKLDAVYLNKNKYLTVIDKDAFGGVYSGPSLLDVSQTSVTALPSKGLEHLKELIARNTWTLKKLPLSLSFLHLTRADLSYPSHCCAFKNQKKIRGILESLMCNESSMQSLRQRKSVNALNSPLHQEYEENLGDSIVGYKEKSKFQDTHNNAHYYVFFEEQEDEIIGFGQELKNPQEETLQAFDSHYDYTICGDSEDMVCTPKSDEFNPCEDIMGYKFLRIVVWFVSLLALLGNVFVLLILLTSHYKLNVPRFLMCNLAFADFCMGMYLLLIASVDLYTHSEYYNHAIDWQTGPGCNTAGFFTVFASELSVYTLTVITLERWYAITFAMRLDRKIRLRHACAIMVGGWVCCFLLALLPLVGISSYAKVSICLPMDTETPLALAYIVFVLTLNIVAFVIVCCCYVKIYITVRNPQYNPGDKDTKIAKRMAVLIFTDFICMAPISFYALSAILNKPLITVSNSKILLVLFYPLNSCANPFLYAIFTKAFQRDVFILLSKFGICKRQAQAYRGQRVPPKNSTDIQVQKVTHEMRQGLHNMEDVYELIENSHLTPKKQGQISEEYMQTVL
In short: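 TSHR-expressing HEK293 cells (800 per well) were exposed to compounds for 30 min at room temperature. cAMP was then detected by HTRF competition with cAMP-d2 and anti-cAMP cryptate, read after 1 h at room temperature. Fifteen concentrations, triplicate.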

[8] = qHTS assay to identify small molecule agonists of the hypoxia (HIF-1) signaling pathway - cell viability counter screen (AID 1224844; calls by dose curve; also: nearly all actives have a fitted effect of over 50% in size)
In short: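 Cells (HRE-bla ME-180, 2,000 per well) sat 5 hrs at 37C, got compound for 17 hrs, were read for CCF4-AM FRET, and were finally lysed with CellTiter-Glo for a 30 min room-temperature luminescence read.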

[9] = qHTS assay to identify small molecule agonists of H2AX (AID 1224845; active = well fitted activation curve with a large enough effect in the signal ratio in the repeat runs, not every such curve was filed as active; the % refers to the signal ratio)
In short: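 Wild-type CHO-K1 cells plated overnight, then exposed 3 hr at 37C to compounds at 15 concentrations (0.76% DMSO). Lysed, then HTRF anti-pH2AX(S139)-cryptate/anti-H2AX-d2 detection after 24 hr at room temperature; emissions 665 and 620 nm.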

[10] = qHTS assay to identify small molecule agonists of the hypoxia (HIF-1) signaling pathway (AID 1224846; active = well fitted activation curve with a large enough effect in the signal ratio in the repeat runs, not every such curve was filed as active; the % refers to the signal ratio)
In short: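 A low-serum medium (0.5% dialyzed FBS) holding 2,000 HRE-bla ME-180 cells per well is preincubated for 5 hrs, dosed with compounds by pintool, and kept a further 17 hrs at 37C, 5% CO2 before CCF4-AM FRET detection of beta-lactamase.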

[11] = qHTS assay to identify small molecule agonists of H2AX - cell viability counter screen (AID 1224847; calls by dose curve; also: top concentration of the series differs between compounds; nearly all actives have a fitted effect of over 30% in size)
In short: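 Read-out: CellTiter-Glo luminescence, 30 min RT. Cells: wild-type CHO-K1, 1000/well, 10% FBS, plated overnight at 37C. Treatment: 15 concentrations, 3 hr, 37C, 0.76% DMSO.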

[12] = qHTS RealTime-Glo MT Cell Viability Assay in HepG2 cells - 24 hour (AID 1224867); also: nearly all actives have a fitted effect of over 50% in size
In short: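 HepG2 cells (600/well) were dispensed with RealTime-Glo reagents, incubated 5 h at 37 °C, then treated with compounds in DMSO for up to 40 h. Nonlytic NanoLuc luminescence reflecting viable cells was read at each stated time point.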

[13] = qHTS RealTime-Glo MT Cell Viability Assay in HEK293 cells - 32 hour (AID 1224868); also: top concentration of the series differs between compounds; nearly all actives have a fitted effect of over 50% in size
In short: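 HEK293 cells seeded with NanoLuc/prosubstrate reagent, rested 5 h at 37 C, then dosed and kept at 37 C up to 40 h. Nonlytic real-time luminescence from viable cells read at 0, 8, 16, 24, 32 and 40 h.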

[14] = A CellTox Green Cytotoxicity Assay to monitor cytotoxicity in HEK293 cells - 0 hour (AID 1224869); also: nearly all actives have a fitted effect of over 50% in size
In short: (§1)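 Fluorescence intensity, read at 0, 8, 16, 24, 32 and 40 h of compound treatment, reflected dye binding to DNA of dead HEK293 cells; compounds (23 nL, DMSO) were added 5 h after plating cells with reagent.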

[15] = qHTS RealTime-Glo MT Cell Viability Assay in HepG2 cells - 40 hour (AID 1224870); also: nearly all actives have a fitted effect of over 50% in size
In short: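 HepG2 cells mixed with RealTime-Glo MT reagents (NanoLuc plus cell-permeant prosubstrate) were seeded at 600 cells/well, incubated 5 h at 37 C/5% CO2, then pinned with compounds in DMSO; nonlytic luminescence tracked viability during 40 h treatment.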

[16] = qHTS assay to identify small molecule antagonists of the estrogen related receptor signaling pathway with the pleiotropic PPARgamma coactivator (PGC) from Tox21 10K library (AID 1224841; call rule not given here)
In short: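 qHTS antagonist format: PGC/ERR cells, 2k/well, compound in DMSO by pin transfer after 6 h attachment, 18 h treatment at 37 C, One-Glo luminescence read at 30 min.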

[17] = qHTS assay to identify small molecule agonists of the estrogen related receptor signaling pathway with the pleiotropic PPARgamma coactivator (PGC) from Tox21 10K library (AID 1224842); also: nearly all actives have a fitted effect of over 15% in size
In short: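 PGC/ERR reporter cells (NTP line) were seeded 2,000 per well, rested 6 h at 37 C/5% CO2, then pin-dosed with compounds in DMSO for 18 h at 37 C; luciferase read by One-Glo luminescence after 30 min at room temperature.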

[18] = qHTS assay to identify small molecule antagonists of the estrogen related receptor (ERR) signaling pathway from Tox21 library (AID 1224848); also: nearly all actives have a fitted effect of over 50% in size
In short: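 Cells: ERR line, 2,000/well; 6 h preincubation 37 C/5% CO2. Cpd in DMSO via pin tool; 18 h, 37 C. ONE-Glo, 30 min RT, luminescence.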

[19] = qHTS assay to identify small molecule agonists of the estrogen related receptor (ERR) signaling pathway from Tox21 library (AID 1224849; calls by dose curve; also: nearly all actives have a fitted effect of over 15% in size); settings: ERR reporter cell line, ONE-Glo luciferase, 18 h; at 92.4 µM (top of the series) unless noted
In short: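 Screening used an NTP-provided ERR luciferase cell line. Compounds in DMSO were added 6 h after seeding and left 18 h at 37 C before a 30 min ONE-Glo step and luminescence reading.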

[20] = A CellTox Green Cytotoxicity Assay to monitor cytotoxicity in HEK293 cells - 40 hour (AID 1224871); also: nearly all actives have a fitted effect of over 45% in size
In short: as §1
% is scaled to controls: 0 for no effect and ±100 for the full control effect.

O=P(O)(Oc1ccccc1)Oc1ccccc1
inactive: Potency [1] | Potency [2] | Potency [3] | Potency [4] | Potency [5] | Potency [6] | Potency [7] | Potency [8] | Potency [9] | outcome [10] | Potency [11] | Potency [12] | Potency [13] | Potency [14] | Potency [15]

CS(=O)(=O)c1cc(C(F)(F)F)ccc1C(=O)c1cnoc1C1CC1
inactive: Potency [1] | Potency [2] | Potency [3] | Potency [4] | Potency [5] | Potency [6] | Potency [16] | outcome [17] | Potency [7] | Potency [8] | outcome [10] | Potency [11] | Potency [18] | activity change, positive = activation [19] 9.23% | Potency [12] | Potency [13] | Potency [14] | Potency [15] | Potency [20]

ClC(Br)Br
inactive: Potency [1] | Potency [2] | Potency [3] | Potency [4] | Potency [5] | Potency [6] | Potency [16] | outcome [17] | Potency [7] | Potency [8] | outcome [10] | Potency [11] | Potency [18] | activity change, positive = activation [19] 1.41% | Potency [12] | Potency [13] | Potency [14] | Potency [15] | Potency [20]

CCCCN(CCCCO)N=O
inactive: Potency [1] | Potency [2] | Potency [3] | Potency [4] | Potency [5] | Potency [6] | Potency [16] | outcome [17] | Potency [7] | Potency [8] | outcome [10] | Potency [11] | Potency [18] | activity change, positive = activation [19] -8.16% | Potency [12] | Potency [13] | Potency [14] | Potency [15] | Potency [20]

Cc1ncc2n1-c1ccc(Cl)cc1C(c1ccccc1F)=NC2
inactive: Potency [1] | Potency [2] | Potency [3] | Potency [4] | Potency [5] | Potency [6] | Potency [16] | Potency [7] | Potency [8] | outcome [10] | Potency [11] | Potency [18] | activity change, positive = activation [19] 12.1% [at 42.5 µM] | Potency [12] | Potency [14] | Potency [15] | Potency [20]

ClCCOCOCCCl
inactive: Potency [1] | Potency [2] | Potency [3] | Potency [4] | Potency [5] | Potency [6] | Potency [16] | outcome [17] | Potency [7] | Potency [8] | Potency [9] | outcome [10] | Potency [11] | Potency [18] | activity change, positive = activation [19] -2.74% | Potency [12] | Potency [13] | Potency [14] | Potency [15] | Potency [20]
